Cruzain noTriton: blocks cruzain activity in detergent-free assay; P25779; 200,000 tested, 2.3% active; Potency, µM, without a hit: max response, negative = inhibition, hits mostly inhibitors; purified cruzain, Z-FR-AMC fluorescence, no detergent;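 note: plate controls were enzyme without inhibitor for no effect and buffer without enzyme for full effect; nearly all actives have a fitted effect of over 40% in size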
Target sequence (P25779 123-467 limits assumed): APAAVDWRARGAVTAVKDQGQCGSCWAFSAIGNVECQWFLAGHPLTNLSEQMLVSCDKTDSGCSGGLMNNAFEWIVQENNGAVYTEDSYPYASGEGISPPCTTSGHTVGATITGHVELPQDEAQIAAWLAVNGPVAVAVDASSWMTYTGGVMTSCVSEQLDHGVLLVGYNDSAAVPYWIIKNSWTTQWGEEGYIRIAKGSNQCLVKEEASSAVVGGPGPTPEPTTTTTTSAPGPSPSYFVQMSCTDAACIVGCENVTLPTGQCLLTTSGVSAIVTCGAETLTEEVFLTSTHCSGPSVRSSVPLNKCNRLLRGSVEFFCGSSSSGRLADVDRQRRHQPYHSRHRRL
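Detergent-free condition (0.00005% Triton X-100) in acetate buffer pH 5.5 with DTT. 1.5 nM enzyme and compound were pre-mixed 15 min, then 2 uM Z-FR-AMC substrate added; reaction progress from fluorescence change between first and third reads (60 s).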
Cruzain inh Det: cruzain (T. cruzi) inhibition with detergent; purified cruzain, Z-FR-AMC fluorescence, 0.01% Triton; Potency, µM, without a hit: max response, negative = inhibition, usual class: inhibitors; 200,000 tested, 0.43% active; P25779;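 note: plate controls were neutral wells for no effect and buffer without enzyme for full effect; nearly all actives have a fitted effect of over 40% in size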
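Z-FR-AMC hydrolysis (2 uM substrate) by cruzain (1.5 nM) monitored kinetically at ex 360/em 450 nm after 15 min room-temperature compound exposure; 0.01% Triton X-100, pH 5.5, 5 mM DTT.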
The depositor's hits bear a star; ? = inconclusive. The list is not random: actives were taken first. Their share in the collection is about 2.6%. Calls come from the whole dose curve; as a rule, active = well fitted curve in the direction sought with a large enough effect; inconclusive = small, poorly fitted or top-dose-only effect, or another doubt; inactive = no such curve, though single readings can be large; an effect the other way counts as inactive or inconclusive. Potency is the fitted concentration of half-maximal effect.

SMILES	Cruzain noTriton	Cruzain inh Det
O=C(OCc1ccc2c(c1)OCO2)c1cccc(S(=O)(=O)N2CCCCC2)c1	-3%	1%
N#Cc1c(NC(=O)COC(=O)C2CC3C=CC2C3)oc(-c2ccccc2)c1-c1ccccc1 (stereo unspecified)	7.9µM*	-7%
CC(=O)N1CCN(C)CC1	0%	0%
c1ccc(C2Oc3ccccc3C3CC(c4cccs4)=NN32)cc1 (stereo unspecified)	-3%	-13%
COc1cc2c(C#N)c(N3CCCCC3)nc(N)c2c(N)n1	-28%	-13%
CN(C)c1oc(-c2ccc(OCc3ccccc3)cc2)nc1C#N	29%	-4%
Cc1nn2c(N)c(C#N)cnc2c1-c1ccc(Cl)cc1	25µM*	6%
Cc1cc(C)c(C(N)=O)c(NC(=O)Nc2ccccc2)n1	0%	0%
CCC1(CC)Cc2ccccc2-c2nc(-c3ccccc3)oc(=O)c21	?	-1%
COc1ccc2[nH]cc(CCNc3ccnc(-c4cccc(NS(C)(=O)=O)c4)n3)c2c1	0%	-4%
Brc1ccc(/C=C/C=N/Nc2nc3ccccc3s2)cc1	4µM*	-1%
COc1ccccc1N1CCN(S(=O)(=O)/C=C/c2ccccc2)CC1	-11%	3%
CCOC(=O)C1=C(c2ccccc2)NC(SC)=C(C#N)C1c1ccco1 (stereo unspecified)	10%	-7%
CCc1c(C)nc(SCC(=O)Nc2c(C)n(C)n(-c3ccccc3)c2=O)[nH]c1=O	-11%	7%
CNC(=O)NC1CCCc2ccccc21 (stereo unspecified)	-7%	2%
CCCOC(=O)CSc1nnc(-c2ccccc2Cl)o1	1%	-1%
O=[N+]([O-])c1ccc(O)c(N=Cc2sc3ccccc3c2O)c1	13µM*	-9%
O=[N+]([O-])c1ccc(N/N=C/c2c[nH]c3ccccc23)cc1	25µM*	-4%
CC(=O)Nc1ccc(S(=O)(=O)NCC(=O)OCC(=O)c2cc(C)n(-c3ccc4c(c3)OCO4)c2C)cc1	?	-4%
N=C1/C(=C\c2ccc(-c3cc(Cl)cc(Cl)c3)o2)C(=O)N=C2SC=C(c3ccccc3)N12	2.5µM*	-4%
CS(=O)(=O)N1CCC2(CC1)CN(c1cccc(-c3ccccc3)c1)C2	?	-4%
CCc1ccc(NC(=O)CSc2nc3n[nH]c(C)c3c(=N)n2-c2ccccc2C)cc1	-25%	-2%
O=C(COc1ccccc1)Nc1ccc(S(=O)(=O)N2CCCC2)cc1	?	-4%
O=C(NCc1ccco1)c1cc2nc(C3CC3)cc(C(F)(F)F)n2n1	-4%	3%
c1ccc2nc3ccccc3nc2c1	-20%	-2%
SMILES	Cruzain noTriton	Cruzain inh Det
O=C(N/N=C/c1ccccc1[N+](=O)[O-])c1ccc(COc2ccccc2-c2ccccc2)cc1	13µM*	-5%
Cc1ccc(/C=C(\C#N)C(=O)Nc2cccc(Cl)c2)o1	10µM*	0%
COC(=O)CC[C@@H](C)[C@H]1CC[C@H]2[C@@H]3CC[C@@H]4C[C@H](O)CC[C@]4(C)[C@H]3C[C@H](O)[C@]12C	?	-6%
COc1ccc(-c2c(C#N)c(SCC(=O)c3cc4ccccc4oc3=O)nc(C)c2C(=O)Nc2ccccc2)cc1	?	-1%
Cc1ccc(-n2ncc(C(=O)N3CCN(c4ccc(Cl)cc4)CC3)c2C2CCN(C(=O)OC(C)(C)C)CC2)c(C)c1	-12%	0%
CCOc1ccccc1N1Cc2ccccc2C1	?	5%
O=C(Nc1nnc(COc2ccccc2)s1)C1CCN(S(=O)(=O)c2ccc(Cl)cc2)CC1	-29%	-3%
O=C(Nc1ccc2[nH]c3c(c2c1)CCCC3)c1ccco1	-17%	-10%
O=C1OC(c2ccccc2)=N/C1=C\C=C\c1ccccc1[N+](=O)[O-]	16µM*	13µM*
CCN(CC)S(=O)(=O)c1ccc(C(=O)NCCSc2c(-c3ccc(C)cc3)[nH]c3ccccc23)cc1	25µM*	-1%
Cc1ccc(CSc2sc(C(=O)c3ccccc3)c(N)c2C#N)cc1	20µM*	-1%
Cc1cc(C)cc(NC(=O)C2CCCN(S(=O)(=O)c3cnc[nH]3)C2)c1 (stereo unspecified)	-2%	0%
COc1cc(/C=N/NC(=S)Nc2cccc(C(=O)O)c2)cc(OC)c1OC	-5%	-12%
O=c1oc(-c2cccs2)nc2sc3c(c12)CCC3	13µM*	1%
COc1ccc(NC(=O)C(C)N(c2ccccc2)S(C)(=O)=O)cc1 (stereo unspecified)	3%	-2%
CCOCCCNC(=O)c1cc2c(=O)n(C)c3ccccc3c2n1C	-11%	-2%
CCCCCC(C)NC(=O)c1ccoc1C (stereo unspecified)	4%	0%
COC(=O)c1cc(Br)ccc1-c1ccc(/C=N/n2nnnc2N)o1	13µM*	-9%

Source: PubChem BioAssay
